Measured values taken from PubChem BioAssay AID2763 (National Center for Advancing Translational Sciences (NCATS), 2010).
Inconclusive results are not listed. Active and inactive are the calls of the source. Calls follow the shape of the dose curve; as a rule, active = well fitted inhibition curve with a large enough effect; inconclusive = small, poorly fitted or top-dose-only effect, or effect the other way; inactive = no such curve, though single readings can be large or run the other way.

experiment: Concentration response confirmation VP16 counterscreen for inhibitors of ROR gamma transcriptional activity; conditions: Drosophila S2 Gal4-VP16 UAS-luciferase, luminescence, 20 h; series mostly up to 46.1 µM; also: nearly all actives have a fitted effect of over 70% in size
Text: NIH Molecular Libraries Probe Production Network [MLPCN] NIH Chemical Genomics Center [NCGC] MLPCN Grant: R03 DA026211-01 Assay Provider: Dan Littman, New York University Assay Overview: The retinoic acid-related orphan receptor (ROR) gamma is a transcription factor that has a central role in the differentiation of Th17 cells, a subset of T helper cells that secrete the inflammatory cytokines IL-17, IL-17F, and IL-22. Th17 cells have been implicated in graft versus host disease, autoimmune disease and asthma. ROR gamma is induced in naive T helper cells in the presence of TGF-beta combined with IL-6, IL-21, or IL-23, and thereafter directs the expression of the Th17 lineage cytokines. To identify nonspecific inhibitors, a Drosophila Schneider cell line was stably transfected with two vectors: a gene expressing a fusion of the Gal4 DNA binding domain and the transactivation domain of the viral transcription factor VP16, under the control of the metallothionine promoter and a Photinus luciferase reporter regulated by the Gal4 binding site enhancer, UAS. […] Small molecule inhibitors that inhibit components common to the RORgt and VP16 assays, such as the Gal4 DNA binding domain or the UAS luciferase reporter, will be active in both assays and thus scored as nonspecific.
Assay Protocol Summary: For screening, 600 cells in 4 uL/well were dispensed into white solid 1536-well plates (Grenier) using a solenoid-based dispenser. Following transfer of 23 nL compound or DMSO vehicle by a pin tool, the plates were incubated 1 hr at ambient temperature, and 1 uL/well copper sulfate (700 uM final concentration) was added. The plates were centrifuged 15 s at 1000 RPM and incubated 20 hr at ambient temperature. After addition of 1.5 uL Photinus luciferase detection reagent, the plates were incubated 10 min at ambient temperature and then read by an ViewLux (Perkin Elmer) to detect luminescence.
Potency is read from the fitted curve at half-maximal effect.

**Q.** Which Potency does the source give for `Cn1nnnc1NCc1ccccc1F` here?
**A.** inactive

**Q.** For `COc1ccc(-c2cc(C(=O)NNC3=NCCC3)c3c(C)nn(-c4ccccc4)c3n2)cc1`, which Potency is on record?
**A.** 2.5 µM (active)

**Q.** With `Cc1ccc2nc(-c3ccc(NC(=O)COC(=O)c4ccc([N+](=O)[O-])o4)cc3)sc2c1` as the compound, how does the Potency read?
**A.** 3.53 µM (active)

**Q.** With `O=C(CSc1ccccc1C(=O)N1CCCCC1)NCC1CCCCC1` as the compound, how does the Potency read?
**A.** inactive

**Q.** Which Potency does the source give for `Cc1nnsc1C(=O)NC1CCCc2c1cnn2-c1ccc(C(C)(C)C)cc1` (stereo not given) here?
**A.** 22.3 µM (active)

**Q.** Which Potency does the source give for `COc1cccc(/C=C2\SC(=S)N(CCCC(=O)N3CCCC3)C2=O)c1` here?
**A.** inactive

**Q.** For `CCN1C(=O)/C(=C/c2ccc(N3CCCC3)cc2)NC1=S`, which Potency is on record?
**A.** 9.96 µM (active)

**Q.** Which Potency does the source give for `Cc1cc(C)c2[nH]c(C(=O)Nc3ccc4c(c3)OCO4)cc2c1` here?
**A.** inactive

**Q.** Which Potency does the source give for `COc1ccc(-c2cc(C(F)(F)F)nc(S(=O)(=O)CCCC(=O)Nc3cccnc3Cl)n2)cc1OC` here?
**A.** 9.96 µM (active)

**Q.** Which Potency does the source give for `CCOc1cccc(-c2cc(-c3n[nH]c(=S)n3CC)c3ccccc3n2)c1` here?
**A.** inactive

**Q.** With `Cc1cccc(-c2nc3cc(NC(=O)C4CCCO4)ccc3o2)c1` (stereo not given) as the compound, how does the Potency read?
**A.** 2.5 µM (active)

**Q.** Which Potency does the source give for `CCOC(=O)Cn1c(CN2CCc3ccccc3C2)nc2c1c(=O)n(C)c(=O)n2C` here?
**A.** 3.15 µM (active)

**Q.** For `CCOc1ccc(OCc2cccc(C(=O)O)c2)cc1`, which Potency is on record?
**A.** 8.88 µM (active)

**Q.** With `COc1ccc(Cl)c(Cn2c(NCc3ccco3)nc3c2c(=O)n(C)c(=O)n3C)c1` as the compound, how does the Potency read?
**A.** 1.99 µM (active)

**Q.** With `Cc1cccc(-c2ocnc2C(=O)Nc2ccccc2NC(=O)c2ccccn2)c1` as the compound, how does the Potency read?
**A.** 7.91 µM (active)

**Q.** With `CCCCn1c(CN2CCN(c3ccccc3)CC2)nc2c1c(=O)n(C)c(=O)n2C` as the compound, how does the Potency read?
**A.** 8.88 µM (active)

**Q.** With `COC1CCN(C(=O)c2cc(COc3ccc(-n4cncn4)cc3)on2)CC1` as the compound, how does the Potency read?
**A.** inactive

**Q.** For `CCN1CCCc2cc(CN(CCN3CCOCC3)C(=S)Nc3ccccc3C)ccc21`, which Potency is on record?
**A.** 15.8 µM (active)

**Q.** Which Potency does the source give for `Cc1ccc(NC2=C(Cl)C(=O)OC2OC(=O)c2ccco2)cc1` (stereo not given) here?
**A.** inactive

**Q.** For `COc1ccc(C(=O)Nc2ccc(NC(=O)c3cccs3)cn2)cc1`, which Potency is on record?
**A.** inactive

**Q.** Which Potency does the source give for `CCOc1ccc2nc(NC(=O)c3cnccn3)sc2c1` here?
**A.** 9.96 µM (active)

**Q.** With `O=C(COc1ccccc1)NNc1nc2c(F)cccc2s1` as the compound, how does the Potency read?
**A.** inactive

**Q.** With `CCN(CC(=O)NCCc1ccc(Cl)cc1)Cc1nc2ccccc2c(=O)[nH]1` as the compound, how does the Potency read?
**A.** 25 µM (active)

**Q.** With `Cc1cc(C)nc(-n2nc(C)cc2NC(=O)CNC(C)c2ccccc2)n1` (stereo not given) as the compound, how does the Potency read?
**A.** 19.9 µM (active)

**Q.** With `Cc1ccc(NC(=O)CCN2CCN(C)CC2)cc1` as the compound, how does the Potency read?
**A.** inactive

**Q.** For `COc1ccc(/C=C/C(=O)NC(=S)NCC2CCCO2)cc1` (stereo not given), which Potency is on record?
**A.** 14.1 µM (active)

**Q.** For `CN(Cc1ccccc1)c1ncnc2ccc(Br)cc12`, which Potency is on record?
**A.** inactive

**Q.** Which Potency does the source give for `O=C(NC(=S)Nc1nc(-c2ccc(Br)cc2)cs1)c1cccnc1` here?
**A.** inactive

**Q.** For `CCNC(=O)CCc1nc(-c2ccc(C(C)(C)C)cc2)no1`, which Potency is on record?
**A.** 4.45 µM (active)

**Q.** Which Potency does the source give for `Cc1ccc(Oc2nc(-c3ccccn3)nc3ccccc23)cc1` here?
**A.** 3.53 µM (active)

**Q.** Which Potency does the source give for `O=C(Cn1c(=O)oc2ccc(Cl)cc21)Nc1ccon1` here?
**A.** inactive

**Q.** For `Cc1ccc(C)c(/C=N/n2cc(-c3ccccc3)[nH]c2=S)c1`, which Potency is on record?
**A.** 9.96 µM (active)

**Q.** With `CCOC(=O)Cc1nnc(Nc2ccc(C(=O)NC)cc2)c2ccccc12` as the compound, how does the Potency read?
**A.** inactive

**Q.** With `CCn1nc(C)c(CN2CCC(n3nccc3NC(=O)c3ccc4c(c3)OCO4)CC2)c1C` as the compound, how does the Potency read?
**A.** inactive

**Q.** Which Potency does the source give for `O=[N+]([O-])c1ccccc1/C=C/C=N/n1c(-c2ccccc2)n[nH]c1=S` here?
**A.** inactive

**Q.** With `Cc1cc(Br)c2nc3c(c(C(=O)O)c2c1)CCCCC3` as the compound, how does the Potency read?
**A.** inactive

**Q.** With `CCN(CC)c1ccc(/C=N/n2c(-c3ccccc3Br)n[nH]c2=S)cc1` as the compound, how does the Potency read?
**A.** inactive

**Q.** With `COc1ccc(-c2cc(-c3ccccc3)n[nH]2)c(O)c1` as the compound, how does the Potency read?
**A.** 19.9 µM (active)

**Q.** With `CCOC(=O)[C@@H]1[C@H]2COc3ccccc3[C@@H]2N2C(=O)N(c3ccc(OC)cc3)C(=O)[C@@]12C` as the compound, how does the Potency read?
**A.** inactive

**Q.** Which Potency does the source give for `OCCNc1nc2ccccc2n1-c1ncnc2sc3c(c12)CCC3` here?
**A.** 15.8 µM (active)
